Laboratory results: PubChem BioAssay (NCI)
About 83,000 compounds went through this panel and 20% of them were active in at least one assay; those are over-represented in the sample as a whole.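 Plates (96-well) were seeded with cells, treated with compound at one concentration, and incubated for 48 hours before percent growth was determined.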 Unmarked numbers belong to inactive results. Activity calls are given as the source filed them. The calls were made as follows: active = growth percent below 10; inactive = the rest.

Legend:
Test in all cases: NCI-60 one-dose screen, 48 h (100 = growth as untreated, 0 = no growth, -100 = all killed)
Conditions in all cases: 10 µM unless noted
T-47D breast = tested on: T-47D breast
BT-549 breast = tested on: BT-549 breast
MDA-MB-435 melanoma = tested on: MDA-MB-435 melanoma
SW-620 colon = tested on: SW-620 colon
MCF7 breast = tested on: MCF7 breast
HCT-116 colon = tested on: HCT-116 colon
HCC-2998 colon = tested on: HCC-2998 colon
KM12 colon = tested on: KM12 colon

Row | SMILES | growth (T-47D breast) | growth (BT-549 breast) | growth (MDA-MB-435 melanoma) | growth (SW-620 colon) | growth (MCF7 breast) | growth (HCT-116 colon) | growth (HCC-2998 colon) | growth (KM12 colon)
1 | Cc1ccc(-c2csc(N(C(=O)N3CCN(c4cc5c(cc4F)c(=O)c(C(=O)O)cn5C4CC4)CC3)c3ccccc3)n2)cc1 | 13% | -2.16% (active) | 14.9% | 19.1% | 7.97% (active) | 6.17% (active) | 13.1% | 4.3% (active)
2 | Cn1cc(-c2ccc(-c3cn(C)c4ccc(Cl)cc34)[nH]2)c2cc(Cl)ccc21 | -51.1% (active) | -83.7% (active) | 19.5% | -83.1% (active) | 18.8% | -85.5% (active) | -72.2% (active) | -33.5% (active)
3 | CCN(CC)Cc1cc(Nc2ccnc3cc(Cl)ccc23)ccc1O | 100% | 95.5% | 97.8% | 88.4% | 86.9% | 79.7% | 93.2% | 87.7%
4 | COc1ccc(N2CCN(C(=O)c3sc4nc(C)c(Br)c(C)c4c3N)CC2)cc1 | 79% | 88.2% | 98.7% | 104% | 81% | 99% | 97.1% | 94%
5 | CCOc1cccc(/C=N/NC(=O)c2cccc(Nc3ccnc(C(F)(F)F)c3)c2)c1O | 27.6% | 48.5% | 34.4% | 36.6% | 17.4% | 13% | 43.5% | 38.9%
6 | CCN1C(=O)N(CC)C2C1NN=c1s/c(=C3\C(=O)N(CC(C)C)c4ccccc43)c(=O)n12 (stereo not drawn) | 73.8% | 17.5% | -16.4% (active) | 33.9% | 15.1% | 11.9% | 13.8% | 20.9%
7 | COc1ccc(-c2nn(-c3ccccc3)cc2/C=C/C(=O)NNC(=O)Nc2ccc(C)cc2)cc1 | 92.3% | 114% | 99.9% | 95.1% | 91.9% | 77.7% | 96.7% | 101%
8 | O=C(O)[C@@H](Cc1ccc2ccccc2c1)NC(=O)n1c2ccccc2c2ccccc21 | 70.7% | 11.3% | -53% (active) | 27.3% | 17.1% | 9.76% (active) | 21.4% | 18.5%
9 | CCOC(=O)C(Cc1ccc(OC)cc1)C(=O)OCC | 20.7% | -9.62% (active) | 14.7% | 35.1% | 17.1% | 17.8% | 55.5% | 7.78% (active)
10 | N=c1c(S(=O)(=O)c2ccccc2)cc2c(=O)n3ccccc3nc2n1CC1CCCO1 (stereo not drawn) | 104% | 101% | 109% | 96.1% | 106% | 105% | 105% | 108%
11 | CC(=C(c1ccc(OCCN2CCCCC2)cc1)c1ccc(OCCN2CCCCC2)cc1)c1ccc(Cl)cc1 | -72.6% (active) | -87% (active) | -96.6% (active) | -84.8% (active) | -85.4% (active) | -88.9% (active) | -93.4% (active) | -84.9% (active)
12 | COc1cc(NC(=O)c2cncnc2Nc2ccc3c(ccn3Cc3ccccn3)c2)cc(OC)c1 | 45.3% | 34.9% | -6.69% (active) | 23.6% | 31.2% | 18.2% | 67.8% | 33.7%
13 | COc1ccc2c(c1)CCc1[nH]nc(-c3cc(OC)c(OC)c(OC)c3)c1-2 | 31.3% | 5.42% (active) | -30.3% (active) | 20.4% | 6.38% (active) | -3.02% (active) | 5.58% (active) | 7.02% (active)
14 | C#CCn1cnc2cnc(Nc3cccc(NC(=O)C=C)c3)nc21 | 66% [6.25 µM] | 60.9% [6.25 µM] | 60.6% [6.25 µM] | 91.2% [6.25 µM] | 77.4% [6.25 µM] | 86.4% [6.25 µM] | 97.9% [6.25 µM] | 91.9% [6.25 µM]
15 | CCN1C2CCC1/C(=C\c1ccc(F)cc1)C(=O)/C2=C/c1ccc(F)cc1 | 45.8% | 24.9% | 25% | 30.4% | 18.6% | 7.21% (active) | 65.8% | 17.5%
16 | CCN1C(=O)N(CC)C2C1NN=c1s/c(=C\c3ccc(C(F)(F)F)cc3)c(=O)n12 (stereo not drawn) | 64.7% | 9.68% (active) | -26.5% (active) | 20.7% | 15.9% | 9.6% (active) | 9.59% (active) | 15.2%

Row | SMILES | growth (T-47D breast) | growth (BT-549 breast) | growth (MDA-MB-435 melanoma) | growth (SW-620 colon) | growth (MCF7 breast) | growth (HCT-116 colon) | growth (HCC-2998 colon) | growth (KM12 colon)
17 | CN1CCN(C(=O)C(C)(C)c2ccc(C(=O)Nc3cn4cc(-c5ccncc5)ccc4n3)cc2)CC1 | 3.75% (active) | 7.86% (active) | 14.2% | 11.1% | -0.0814% (active) | 5.31% (active) | 13.9% | 7.82% (active)
18 | CN1C(=O)/C(=C/c2ccc(C(=O)Nc3ncc(Cc4cccc(Cl)c4)s3)cc2)SC1=S | 42.7% | 57% | 5.05% (active) | 37.4% | 46% | 47.5% | 59.2% | 33.5%
19 | Cc1ccc(Cl)cc1NC(=O)c1sc2nc3c(cc2c1N)C(=O)CCC3 | 82.9% | 93.5% | -3.04% (active) | 36.5% | 35.6% | 68% | 74.9% | 37%
20 | COc1ccc(/C=C2\COc3ccc(O)cc3C2=O)cc1 | 87.9% | 87.8% | 78.7% | 84.6% | 15.4% | 77.7% | 103% | 58%
21 | Cc1ncc(C(=O)Nc2ccc(CN3CCN(C)CC3)c(C(F)(F)F)c2)cc1C#Cc1cnc(N)c2ncccc12 | 51.4% | 42.4% | -66.5% (active) | 16.6% | -58.6% (active) | -75.5% (active) | 52.1% | 7.51% (active)
22 | COc1ccc(/C=C(/c2ccccc2)[N+](=O)[O-])c(OC)c1 | -6.78% (active) | -17.7% (active) | -21.6% (active) | -71.3% (active) | 3.58% (active) | -42.8% (active) | -71.4% (active) | -32.4% (active)
23 | COC(=O)N1CC(Oc2ccccn2)C2CC1c1ccccc1O2 (stereo not drawn) | 99.9% | 99.5% | 105% | 102% | 102% | 97.2% | 104% | 107%
24 | CCC1S/C(=N\N=C(\C)c2cc3cc(Cl)ccc3o2)N(c2ccccc2)C1=O (stereo not drawn) | 88.5% | 119% | 96.4% | 90% | 100% | 84.2% | 83.2% | 91.6%
25 | COc1ccc(Cn2cc(C(=O)N=Nc3c(O)[nH]c4c(C)cccc34)nn2)cc1 | 81% | 103% | 82% | 57.5% | 84.9% | 7.11% (active) | 101% | 95.6%
26 | C/C=C(/C)n1cnc2c(Nc3ccccn3)nc(Cl)nc21 | 93.6% | 103% | 107% | 103% | 99.9% | 104% | 103% | 109%
27 | COc1ccc(CCN(CC(=O)N(CC(N)=O)C2CCC[C@@H]2OCc2ccccc2)C(=O)CN(C(=O)CN(CCc2ccc(Cl)cc2)C(=O)CN(C(=O)CN(C)Cc2ccccc2F)[C@H](C)C2CCCCC2)[C@H](C)C2CCCCC2)cc1OC (stereo partly drawn) | 27% | 47.3% | 26% | 53.2% | 14.1% | 22.4% | 0.406% (active) | 20.2%
28 | COc1ccc(/C(C)=C(/c2ccc(OCCCN(C)C)cc2)c2ccc(OC(=O)c3ccccc3)cc2)cc1 | 49.7% | 87% | 85% | 88.8% | 31% | 48.6% | 88.3% | 75.2%
29 | CN1CCN(C(=S)SCCCCOc2cc(=O)oc3ccccc23)CC1 | 55.6% | 81.3% | 96.7% | 100% | 78.6% | 86.8% | 98.1% | 85.4%
30 | Clc1ccccc1-c1cnn2cc(-c3ccccc3)cnc12 | 78.9% | 83.1% | 44.8% | 76.9% | 75.3% | 69% | 85.9% | 63.8%
31 | N#CC1=C(N)Oc2ccc3ccccc3c2C1c1ccc([N+](=O)[O-])cc1 (stereo not drawn) | 82.5% | 91.7% | -51.3% (active) | 100% | 66% | 85.5% | 107% | 95.5%
